Results on 67 molecules are retold here after ChEMBL document CHEMBL3988442, “University of Dundee, Small-Polar-MMV Screening Library” (2021).

The whole screen tested about 48,000 compounds, of which about 13,000 (27%) showed an effect of 50% or more. The list shows a part of the results.

This assay has as its system Wolbachia pipientis. As to the kind of experiment: Anti-Wolbachia Cell-Based Screen. The note with it: 5 µM. Format: functional. More on the design: scale not given: in the data most compounds retested in dose-response had high values.
In the case of `CCC(C)(NCC(N)=O)c1nccs1` (configuration not stated), the “Percent Effect” value stood at -7.734%.
As for `COc1ccccc1CNc1ncc(-c2cc(C)no2)c(C(C)C)n1`, the “Percent Effect” value stood at 92%.
With `O=S(=O)(NCCn1cc(C2CCCNC2)nn1)c1ccc(Cl)cc1` (configuration not stated), the “Percent Effect” value is 7.811%.
With `COCCc1noc(CN2CCN(c3ccc(OC)cc3)C(=O)C2C)n1` (configuration not stated), the “Percent Effect” value is listed as 97.33%.
As to `c1ccc(-c2nc(CCNCc3ccncc3)co2)cc1`, the “Percent Effect” value is on record as 91.06%.
For `Cc1cc(-c2cnc(N(C)C)nc2C2CCCCN2C(=O)C2CC2)on1` (configuration not stated), the “Percent Effect” value is recorded as 124.3%.
Next, `CCN1CCC2(CC1)CN(C(=O)c1cccnc1)c1ccc(Cl)cc12.O=C(O)C(F)(F)F.O=C(O)C(F)(F)F`: 116.9%; `Cc1ccc2nc(CN(Cc3ccc(C#N)cc3)C(C)C)cc(=O)n2c1`: -2.733%; `COCCC(=O)N1CCN(CC2CC2)c2ccccc21`: -5.529%.
As for `CCc1nc(C2CCCN2C(=O)CCCOc2cccc(F)c2)no1` (configuration not stated), the “Percent Effect” value is -10.09%.
Then `CN(C)C(=O)CN1C[C@H]2CCN(c3ncccn3)CC[C@H]2S1(=O)=O.O=C(O)C(F)(F)F`, with -3.991%.
As to `O=C(NC1CCCNC1=O)c1ccc2nc(-c3ccc(F)cc3)cn2c1` (configuration not stated), the “Percent Effect” value is given as -16.52%.
Next, `Cc1ncncc1C(=O)N1C[C@H]2CC[C@@H]1CN(C(=O)c1ccncc1)C2`: -6.558%.
Consider `O=C(C1CCC2(CCN(c3nncs3)CC2)CO1)N1CCCC1.O=C(O)C(F)(F)F` (configuration not stated), for which the “Percent Effect” value worked out at -6.023%.
With `O=C(O)c1ccc2c(c1)C1(CCCCC1)CN2C(=O)c1cccc(F)c1`, the “Percent Effect” value is -4.529%.
Next, `CCn1c(CN(C)C)nnc1C1CCN(Cc2ccncc2)CC1`: -6.888%.
As for `O=C1CC2(CCCCN2C(=O)c2ccoc2)CN1Cc1ccccc1` (configuration not stated), the “Percent Effect” value is reported as -18.39%.
Regarding `Cn1cc(CN2CCN(Cc3nccn3C)CC2)cn1`, the “Percent Effect” value turned out to be -17.17%.
Next, `Cc1cnn(CC2CCCCN2C(=O)c2cnc3n[nH]c(C)c3c2)c1` (configuration not stated): 131.8%; `O=C(CCN1CCCN(c2nccs2)CC1)NCC1CCCCC1`: -7.888%.
For `Cc1cc(C(=O)N2CCCC(C)C2)ccc1NCc1nc(C(C)C)no1` (configuration not stated), the “Percent Effect” value amounted to 111.7%.
`CC(C)NC(=O)C1CCc2nnc(CNC(=O)c3cccnc3)n21` (configuration not stated): the “Percent Effect” value is 109.4%.
Take `COc1cccc(C2CCN2C(=O)c2cc(C(C)C)on2)c1` (configuration not stated): the “Percent Effect” value is listed as 21.92%.
Next, `CCc1nc2n(n1)CC(NCc1cc(OC)c3c(c1)OCO3)CC2` (configuration not stated): 105%.
Then `COCCOC1CCN(C(=O)NCc2cc(C)oc2C)CC1`, with 6.618%; and `COc1ccc2cc(C3CN(C(=O)COC(C)C)CCO3)ccc2c1` (configuration not stated), with -0.3239%; and `FC(F)(F)c1ccc(-c2c[nH]c([C@@H]3COCCN3)n2)cc1`, with -4.53%.
Turning to `CCC[C@@H]1CN(Cc2ccc(C(F)(F)F)nc2)C[C@H]1C(=O)O`, the “Percent Effect” value came to 8.814%.
Take `COc1c(F)cc(NC(=O)NCc2nncn2C2CC2)cc1F`: the “Percent Effect” value is on record as -0.8393%.
`CC(=O)N1CCO[C@@H]2CN(C(=O)c3ccccc3)CC[C@@H]2C1`: the “Percent Effect” value is -4.476%.
Then `Cc1ncc(-c2ccnc(SCCN)n2)c(-c2ccco2)n1`, with 79.73%; and `CN1CCN2C[C@@H](NC(=O)c3nc4ccccc4[nH]3)C[C@H]2C1`, with 10.91%; and `CC(C)c1cnc(CN(C)C2CCN(CCc3ccncc3)C2)o1` (configuration not stated), with -3.327%.
Next, `CC(C)COCCC(=O)Nc1cc(-n2nnnc2C2CC2)ccc1F`: 3.649%.
Next, `CNS(=O)(=O)c1ccc(C(=O)N2CCCC(n3cccn3)C2)cc1` (configuration not stated): -7.031%.
As for `Cc1cc(N2CCC(C(=O)O)(n3ccc(C(C)(C)C)n3)CC2)nc(N)n1`, the “Percent Effect” value is reported as -17.81%.
Then `COc1ccccc1CC(=O)NCc1ccnc(NC2CC2)c1`, with -7.733%; and `Cn1cc(C(=O)N2CC[C@@H]3[C@@H]2CCN3Cc2cccc(C#N)c2)cn1.O=C(O)C(F)(F)F`, with -1.669%.
Next, `COc1cccc(CN2CCC3(CCN(c4ncc(C)cn4)CC3)C2)c1.O=C(O)C(F)(F)F`: 4.048%; `CCCc1nnc(SCC(=O)Nc2cc(C(C)(C)C)nn2C)[nH]1`: 5.759%; `Cc1nccc(-c2ccccc2)c1C(=O)N1CC[C@](C)(O)[C@H](C)C1`: -6.254%.
For `C[C@@H]1CN(C2CCN(Cc3nn(C)c4cccc(Cl)c34)CC2)C[C@H](C)O1`, the “Percent Effect” value is recorded as 24.58%.
With `CC(=O)N1[C@@H](C(=O)NCC2CC2)C[C@@H]2CN(Cc3nccs3)C[C@@H]21.O=C(O)C(F)(F)F`, the “Percent Effect” value is reported as 88.62%.
Then `Cc1ccc2[nH]c(CO[C@H]3CN(c4ccc(C#N)cn4)C[C@H]3F)nc2c1`, with 0.4241%.
As to `O=C(CCc1ccccc1)NCC1CCN(Cc2ccccc2)CC1`, the “Percent Effect” value came to 111.4%.
Then `O=C(O)C(F)(F)F.O=C(O)[C@]12CCCN(C3CCOC3)C[C@H]1CN(c1nncs1)C2` (some centres not stated), with 113.4%; and `CN(c1ccncn1)C1CC2(CCN(C(=O)c3cccs3)C2)C1` (configuration not stated), with 5.118%.
Next, `CC(C)(CNC(=O)NCCOc1cccc(F)c1)C(N)=O`: -10.47%; `Cc1cc(C[C@@H]2COC[C@@H]2NC(=O)CN2CCOC2=O)on1`: -12.63%.
For `CN1C[C@@H](C(=O)N2CCCOCC2)[C@@]2(CCc3ccccc3C(=O)N2)C1`, the “Percent Effect” value is listed as -5.089%.
Then `COCC(=O)N(Cc1cccnc1)CC1CCN(C2CCCC2)CC1`, with -6.321%; and `COCCN1CCC2(CCCN(Cc3ccoc3)C2)C1=O.O=C(O)C(F)(F)F` (configuration not stated), with 89.97%.
With `CCCC(O)CN1CCC(=O)N(CC2CC2)Cc2cc3c(cc21)OCO3` (configuration not stated), the “Percent Effect” value was 71.64%.
Then `CC1Cc2ccccc2N1Cc1occc1C(=O)OCC(N)=O` (configuration not stated), with -8.495%; and `Cc1nc(NS(=O)(=O)c2ccc(F)c(Br)c2)no1`, with -14.77%.
`CCCc1ccc(CN2CCN(C(=O)C(C)C)[C@@H]3CS(=O)(=O)C[C@@H]32)o1`: the “Percent Effect” value is recorded as 2.422%.
Then `CC(=O)NC1CCCN(C(=O)NCCOc2ccc3c(c2)OCO3)C1` (configuration not stated), with 106.3%; and `CCn1c(C)cc(C(=O)NCc2ccc(CS(C)(=O)=O)cc2)c1C`, with 4.177%.
Next, `CC(C)Nc1nc2c(s1)C(=O)CN(C(=O)NCCc1ccccc1)C2`: 113.9%.
Then `Cc1ccnc(N2CCC(=O)N(Cc3ccc(F)cc3)C(C(C)C)C2)n1` (configuration not stated), with -3.35%; and `CNC(=O)CCOC(=O)c1cccc(-n2cccn2)c1`, with -2.822%.
As to `Cc1ccccc1CN(C)C(=O)Cn1nc(-c2ccc(F)cc2)oc1=O`, the “Percent Effect” value is given as -30.13%.
Next, `CC1c2ncc(Cn3cncn3)n2CCN1C(=O)N(C)C` (configuration not stated): 113.2%; `CCNC(=O)N1CCC(NC(=O)NCCc2cc3ccccc3o2)C1` (configuration not stated): -2.435%.
Next, `COc1ccc(C(C(=O)O)N(C)CCN2CCCC2)c(C)c1` (configuration not stated): 0.7603%; `COCCC1CCCCN1Cc1nc(Cc2cccc(F)c2)no1` (configuration not stated): 4.701%; `COc1cc(CN(C)C(=O)Cc2c(C)nn(C)c2C)ccc1OC(F)F`: -29.22%.
